# Laboratory results published in paper PMC5540273 (PLoS ONE, 2017).
# How the values were obtained:
# Settings in all cases: concentration: 1 μM, replicates: in singlicate; n = 1
# ABL2 = system: ABL2
# ACVR1B = system: ACVR1B
# ACVR1 = system: ACVR1
# ACVR2A = system: ACVR2A
# ACVR2B = system: ACVR2B
# ACVRL1 = system: ACVRL1
# ADCK3 = system: T1, ADCK3
# T1 construct: gene CABC1
# ADCK4 = system: ADCK4
# AKT1 = system: AKT1
# AKT2 = system: AKT2
# 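Also: KINOMEscan kinase panel screen.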
structure (smiles),measurement,setting,value
Cc1cc(N2CCC(NS(=O)(=O)c3ccc(F)cc3)CC2)nc(Nc2cccc(C#N)c2)n1.O=C(O)C(F)(F)F [GSK1653537],%Inh,ABL2,2%
same,%Inh,ACVR1B,0%
same,%Inh,ACVR1,0%
same,%Inh,ACVR2A,0%
same,%Inh,ACVR2B,0%
same,%Inh,ACVRL1,0%
same,%Inh,ADCK3,0%
same,%Inh,ADCK4,0%
same,%Inh,AKT1,0%
same,%Inh,AKT2,20%
CSc1ccc(NC2=C(c3ccccc3Cl)C(=O)NC2=O)cc1 [SB-342411],%Inh,ABL2,3%
same,%Inh,ACVR1B,0%
same,%Inh,ACVR1,0%
same,%Inh,ACVR2A,0%
same,%Inh,ACVR2B,0%
same,%Inh,ACVRL1,0%
same,%Inh,ADCK3,16%
same,%Inh,ADCK4,0%
same,%Inh,AKT1,0%
same,%Inh,AKT2,11%
N#Cc1ccc(Oc2ccc(Nc3ncnc4cc[nH]c34)cc2Cl)cc1,%Inh,ABL2,12%
same,%Inh,ACVR1B,15%
same,%Inh,ACVR1,1%
same,%Inh,ACVR2A,27%
same,%Inh,ACVR2B,25%
same,%Inh,ACVRL1,6%
same,%Inh,ADCK3,13%
same,%Inh,ADCK4,8%
same,%Inh,AKT1,0%
same,%Inh,AKT2,0%
Cl.c1ccc(Cn2ncc3cc(Nc4ncnc5ccccc45)ccc32)cc1 [GW273749],%Inh,ABL2,0%
same,%Inh,ACVR1B,0%
same,%Inh,ACVR1,5%
same,%Inh,ACVR2A,0%
same,%Inh,ACVR2B,0%
same,%Inh,ACVRL1,0%
same,%Inh,ADCK3,7%
same,%Inh,ADCK4,22%
same,%Inh,AKT1,0%
same,%Inh,AKT2,13%
NC(=O)c1sc(-n2cnc3ccccc32)cc1OCc1ccccc1F [GSK1024306],%Inh,ABL2,8%
same,%Inh,ACVR1B,0%
same,%Inh,ACVR1,0%
same,%Inh,ACVR2A,0%
same,%Inh,ACVR2B,2%
same,%Inh,ACVRL1,0%
same,%Inh,ADCK3,5%
same,%Inh,ADCK4,7%
same,%Inh,AKT1,0%
same,%Inh,AKT2,0%
CNc1nccc(-c2c(-c3ccc(F)cc3)ncn2CCCN2CCOCC2)n1 [SB-222516],%Inh,ABL2,12%
same,%Inh,ACVR1B,19%
same,%Inh,ACVR1,8%
same,%Inh,ACVR2A,4%
same,%Inh,ACVR2B,4%
same,%Inh,ACVRL1,15%
same,%Inh,ADCK3,1%
same,%Inh,ADCK4,0%
same,%Inh,AKT1,18%
same,%Inh,AKT2,0%
CCCc1ccc(S(=O)(=O)NC2CCN(c3ccnc(Nc4ccc(OC)cc4)n3)C2)cc1 (centres unmarked) [GSK1379737],%Inh,ABL2,14%
same,%Inh,ACVR1B,0%
same,%Inh,ACVR1,0%
same,%Inh,ACVR2A,0%
same,%Inh,ACVR2B,0%
same,%Inh,ACVRL1,0%
same,%Inh,ADCK3,0%
same,%Inh,ADCK4,66%
same,%Inh,AKT1,0%
same,%Inh,AKT2,0%
c1ccc(-c2ccc3c(-c4ccnc(Nc5ccc6c(c5)OCCO6)n4)cnn3n2)cc1 [GW818941],%Inh,ABL2,12%
same,%Inh,ACVR1B,0%
same,%Inh,ACVR1,24%
same,%Inh,ACVR2A,32%
same,%Inh,ACVR2B,11%
same,%Inh,ACVRL1,13%
same,%Inh,ADCK3,0%
same,%Inh,ADCK4,9%
same,%Inh,AKT1,0%
same,%Inh,AKT2,10%
Cc1ccc(NC(=O)c2cccc(C#N)c2)cc1-c1ccc(C(=O)Nc2ccncc2)cc1 [GSK1398463],%Inh,ABL2,54%
same,%Inh,ACVR1B,0%
same,%Inh,ACVR1,18%
same,%Inh,ACVR2A,0%
same,%Inh,ACVR2B,0%
same,%Inh,ACVRL1,2%
same,%Inh,ADCK3,18%
same,%Inh,ADCK4,6%
same,%Inh,AKT1,0%
same,%Inh,AKT2,0%
O=c1cc(N2CCOCC2)nc2n(Cc3cccc(Cl)c3)ccn12 [GSK2296823],%Inh,ABL2,12%
same,%Inh,ACVR1B,0%
same,%Inh,ACVR1,0%
same,%Inh,ACVR2A,0%
same,%Inh,ACVR2B,0%
same,%Inh,ACVRL1,0%
same,%Inh,ADCK3,24%
same,%Inh,ADCK4,0%
same,%Inh,AKT1,0%
same,%Inh,AKT2,3%
CN1c2ccc(-c3ccc(C(=O)NCCO)cc3)cc2-c2[nH]ncc2S1(=O)=O,%Inh,ABL2,7%
same,%Inh,ACVR1B,0%
same,%Inh,ACVR1,22%
same,%Inh,ACVR2A,0%
same,%Inh,ACVR2B,2%
same,%Inh,ACVRL1,0%
same,%Inh,ADCK3,0%
same,%Inh,ADCK4,3%
same,%Inh,AKT1,11%
same,%Inh,AKT2,0%
CC(=O)Nc1n[nH]c2ncc(-c3ccccc3)cc12 [SB-548492],%Inh,ABL2,11%
same,%Inh,ACVR1B,2%
same,%Inh,ACVR1,13%
same,%Inh,ACVR2A,37%
same,%Inh,ACVR2B,10%
same,%Inh,ACVRL1,0%
same,%Inh,ADCK3,0%
same,%Inh,ADCK4,0%
same,%Inh,AKT1,0%
same,%Inh,AKT2,0%
Oc1ccc2ncnc(Nc3ccc(OCc4ccccc4)cc3)c2c1 [GI262866],%Inh,ABL2,7%
same,%Inh,ACVR1B,0%
same,%Inh,ACVR1,0%
same,%Inh,ACVR2A,0%
same,%Inh,ACVR2B,9%
same,%Inh,ACVRL1,0%
same,%Inh,ADCK3,0%
same,%Inh,ADCK4,0%
same,%Inh,AKT1,0%
same,%Inh,AKT2,9%
Fc1cccc(COc2ccc(Nc3ncnc4sc(-c5ccc[nH]5)cc34)cc2Cl)c1 [GW707818],%Inh,ABL2,0%
same,%Inh,ACVR1B,2%
same,%Inh,ACVR1,9%
same,%Inh,ACVR2A,5%
same,%Inh,ACVR2B,16%
same,%Inh,ACVRL1,4%
same,%Inh,ADCK3,1%
same,%Inh,ADCK4,24%
same,%Inh,AKT1,0%
same,%Inh,AKT2,7%
C[C@@H]1CCN(C(=O)CO)C[C@@H]1N(C)c1ncnc2[nH]ccc12,%Inh,ABL2,0%
same,%Inh,ACVR1B,13%
same,%Inh,ACVR1,0%
same,%Inh,ACVR2A,0%
same,%Inh,ACVR2B,0%
same,%Inh,ACVRL1,8%
same,%Inh,ADCK3,0%
same,%Inh,ADCK4,0%
same,%Inh,AKT1,0%
same,%Inh,AKT2,0%
CC(C)N1CCC(n2cnc(-c3ccc(F)cc3)c2-c2ccnc(N)n2)CC1 [SB-223132],%Inh,ABL2,0%
same,%Inh,ACVR1B,0%
same,%Inh,ACVR1,0%
same,%Inh,ACVR2A,22%
same,%Inh,ACVR2B,25%
same,%Inh,ACVRL1,0%
same,%Inh,ADCK3,31%
same,%Inh,ADCK4,0%
same,%Inh,AKT1,3%
same,%Inh,AKT2,0%
CCc1nc(-c2cccc(C)c2)c(-c2ccnc(NC(=O)c3ccccc3)c2)s1,%Inh,ABL2,27%
same,%Inh,ACVR1B,12%
same,%Inh,ACVR1,0%
same,%Inh,ACVR2A,0%
same,%Inh,ACVR2B,0%
same,%Inh,ACVRL1,0%
same,%Inh,ADCK3,17%
same,%Inh,ADCK4,20%
same,%Inh,AKT1,0%
same,%Inh,AKT2,13%
